BAZ2B inh: BAZ2B (human) inhibition | AlphaScreen BAZ2B-H3K14Ac peptide displacement | Q9UIF8 | hit rate 4.4% among 360,000 | Potency, µM (titrated, usually from 114 µM), inactives show top-dose activity change, negative = inhibition, usual class: inhibitors; note: % is set by controls: 0 for no effect and ±100 for the full control effect; nearly all actives have a fitted effect of over 60% in size
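Inhibition is scored as reduced AlphaScreen emission. The BAZ2B/b-H3(5-23)K14Ac complex (50 nM each) in PBS pH 7.4, 0.01% Tween-20 meets compound (up to 110 uM) for 30 min at RT before bead addition.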
12-LOX inh: blocks human arachidonate 12S-lipoxygenase; purified 12hLO, xylenol orange hydroperoxide absorbance; Potency, µM (series often up to 108 µM), inactives show at the highest dose activity change, negative = inhibition, most hits filed as inhibitors; hit rate 1.1% among 580,000; AID 1671190; note: % is set by controls: 0 for no effect and ±100 for the full control effect
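Purified human 12hLO at 150 nM in 25 mM Hepes, 0.01% Triton X-100, pH 7.0, preincubated 15 min at room temperature with compound. Reaction started with 40 uM arachidonic acid, 30 min at room temperature. Hydroperoxide measured by Fe-xylenol orange, 573/405 nm absorbance ratio.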
PLK1 PBD block: blocks phosphopeptide binding to human PLK1 polo-box domain; P53350; hit rate 2.8% among 360,000; Potency, µM, inactives show max response, negative = inhibition, usual class: inhibitors; Plk1 PBD binding of FITC phosphopeptide, fluorescence polarization; AID 720504; note: series mostly up to about 57 µM; % is set by controls: 0 for no effect and ±100 for the full control effect; nearly all actives have a fitted effect of over 65% in size
Target sequence (P53350 whole entry, looked up, the tested form may be a part): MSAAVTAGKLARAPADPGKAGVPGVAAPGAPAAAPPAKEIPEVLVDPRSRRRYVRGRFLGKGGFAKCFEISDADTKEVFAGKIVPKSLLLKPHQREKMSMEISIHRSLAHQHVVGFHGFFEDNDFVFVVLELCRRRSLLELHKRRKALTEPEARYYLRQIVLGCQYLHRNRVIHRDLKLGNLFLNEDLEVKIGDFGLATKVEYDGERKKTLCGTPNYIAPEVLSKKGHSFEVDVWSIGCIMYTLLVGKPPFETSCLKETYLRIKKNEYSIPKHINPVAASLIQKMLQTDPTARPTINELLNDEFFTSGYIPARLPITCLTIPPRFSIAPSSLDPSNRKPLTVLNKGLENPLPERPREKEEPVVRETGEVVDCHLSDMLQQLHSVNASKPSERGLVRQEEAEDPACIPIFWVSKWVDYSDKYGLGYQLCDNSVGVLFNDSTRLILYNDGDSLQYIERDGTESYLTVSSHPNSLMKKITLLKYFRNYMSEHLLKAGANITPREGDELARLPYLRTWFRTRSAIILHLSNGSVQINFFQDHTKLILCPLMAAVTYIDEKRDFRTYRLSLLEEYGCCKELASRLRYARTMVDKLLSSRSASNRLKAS
HP1b binding inh: blocks HP1-beta chromodomain binding to methylated histone tails | AlphaScreen HP1-beta / biotin-H3K9me3 peptide binding | Potency, µM (titrated, usually from 114 µM), inactives show at the top dose activity change, negative = inhibition, usual class: inhibitors | hit rate 0.56% among 390,000; note: nearly all actives have a fitted effect of over 70% in size
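Compound inhibition of the preformed complex between 50 nM HP1-beta and 50 nM biotinylated H3K9me3 peptide was read by AlphaScreen. Buffer was PBS pH 7.4 with 0.01% Tween-20. Incubations ran 30 min at room temperature, with 10 ug/mL donor/acceptor beads.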
G9a inh: inhibitors of human histone lysine methyltransferase G9a | G9a H3K9 monomethylation, AlphaScreen, 2 h | Potency, µM (top dose mostly 102 µM), inactives show top-dose activity, negative = inhibition, usual class: inhibitors | hit rate 8.8% among 350,000 | AID 504332; note: % is set by controls: 0 for no effect and ±100 for the full control effect; nearly all actives have a fitted effect of over 75% in size
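Methyltransferase reactions run at room temperature for 2 h (20 nM enzyme, 500 nM biotin-H3K9 peptide, 20 uM SAM) after a 15 min compound preincubation; product detected by AlphaScreen beads and anti-H3K9me1 antibody.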
JMJD2A Tudor: blocks the human JMJD2A Tudor domain. O75164. AlphaScreen JMJD2A-Tudor / H3K4me3 peptide binding. Potency, µM (doses to about 114 µM), inactives show at the highest dose activity change, negative = inhibition, hits mostly inhibitors. hit rate 4.4% among 390,000; note: % is set by controls: 0 for no effect and ±100 for the full control effect; nearly all actives have a fitted effect of over 50% in size
* hit, by the source's call; ? = inconclusive; · = no result shown; ! = a repeat was not active; [ ] = remark or other dose. Sampled rows, rich in hits. Any-hit rate of the full collection: about 9%. Calls come from the whole dose curve; as a rule, active = well fitted curve in the direction sought with a large enough effect; inconclusive = small, poorly fitted or top-dose-only effect, or another doubt; inactive = no such curve, though single readings can be large; an effect the other way counts as inactive or inconclusive. Potency is the fitted concentration of half-maximal effect.

SMILES	BAZ2B inh	12-LOX inh	PLK1 PBD block	HP1b binding inh	G9a inh	JMJD2A Tudor
CN1CCC(O)(c2ccccc2)C(C(=O)c2ccccc2)C1 (stereo unspecified)	·	0%	?	54%	?	8%
CCOc1cc(/C=C(\C#N)C(=O)NCC2CCCO2)ccc1OCC(N)=O (stereo unspecified)	-11%	?	30µM*	-16%	50µM*	-24%
COC(=O)C1=C(c2ccc(OC)c(OC)c2)C[C@@H]2CC[C@H]1N2C(=O)N1CCC(C)CC1	-2%	-10%	0%	24%	7%[0.501 µM]	-12%
Cc1cc(/C=C2\C(=O)NC(=O)N(c3ccc(Cl)cc3)C2=O)c(C)n1-c1cccc(C(=O)O)c1	-39%	?	27µM*	-3%	-6%[2.33 µM]	?
CC1OC1P(=O)(O)O (stereo unspecified)	·	·	·	·	25µM*!	·
C[N+]1(CC(O)c2ccccc2)CCCCCC1 (stereo unspecified)	79µM*	?	-4%	9%	50µM*	-4%
CCCC1(CCC)C(=O)NC(=Nc2ccccc2)NC1=O	9%	-15%	-14%	11%	-3%	0%
CCc1ccc(-n2c(O)c(/C=N/N3CCCCC3c3cccnc3)c(=O)[nH]c2=O)cc1 (stereo unspecified)	-8%	1%	-13%	58%	6%[59 µM]	-15%
Cc1nc2cc(C(F)(F)F)ccc2n1C1CCN(Cc2nnnn2CCc2ccccc2)CC1	12%	-19%	-6%	19%	6%[59 µM]	-21%
COc1ccc(NC(=O)CCc2nc(C3=CCN(Cc4cccc(Cl)c4)CC3)no2)cc1OC	50µM*	?	·	-5%[57 µM]	28µM*	56µM*
COc1ccc(NC(=O)CSc2nc(-c3ccco3)cc(C(F)(F)F)n2)cc1OC	-2%	-14%	·	47%	-4%[59 µM]	-3%
COP(=O)(OC)C(NC(=O)/C=C/c1ccccc1)C(Cl)(Cl)Cl (stereo unspecified)	2%	-11%	-21%	-2%	?	-11%[11.4 µM]
CN(C)c1ccc(NC(=O)CN2C(=O)CN=C(c3ccccc3)c3cc(Cl)ccc32)cc1	35µM*	10%[57.4 µM]	-5%	?	40µM*	28µM*
Cn1cccc1C(=O)N1[C@H]2CC[C@@H]1c1cnc(-c3ccc(F)cc3)nc1C2	·	3%	·	·	·	·
O=c1[nH]c(=S)n(-c2ccccc2)c(O)c1/C=N/N1CCCCC1c1cccnc1 (stereo unspecified)	?	-12%	-11%	40%	8.9µM*	-11%
CCOP(=S)(OCC)Oc1ccc2c(C)c(Cl)c(=O)oc2c1	·	-3%	-7%	169%	51%[59 µM]	132%
NC(CCP(=O)(O)O)C(=O)O (stereo unspecified)	·	6%	·	·	-11%[59 µM]	·
C/C(=N\Nc1cccc2ccccc12)c1c(O)n(Cc2ccccc2)c(=O)[nH]c1=O	?	-30%	-16%	?	1.6µM*	79µM*
FC(F)(F)CN1C2CCC1CN(c1ncc(C(F)(F)F)cn1)C2	·	10%[6.33 µM]	·	·	·	·
O=C(Cc1c(Cl)cccc1Cl)N1CCN(Cc2ccccc2)CC1	-7%	-56%	-14%	32%	5%	-2%
CN1C(=O)c2ccccc2Sc2ccc(C(=O)N3CCC4(CC3)OCCO4)cc21	5%	12%	0%	27%	39%	1%
CN1C(=O)C(=Cc2ccccc2OCCOc2ccc([N+](=O)[O-])cc2)C(=O)N(C)C1=O	50µM*	?	3µM*	19%	10µM*	?
N[C@@H](CCl)C(=O)O	·	-6%	-10%	10%	21µM*	?
CCOC(=O)CC(SP(=S)(OC)OC)C(=O)OCC (stereo unspecified)	·	23µM*!	·	·	?	·
CCN1CCN(Cc2cc(Br)cc(OC)c2O)CC1	12%	?	1%	25%	?	-22%
SMILES	BAZ2B inh	12-LOX inh	PLK1 PBD block	HP1b binding inh	G9a inh	JMJD2A Tudor
NC(=O)CI	·	11%	·	·	2.4µM*	·
CN(c1ccccc1)P(=O)(N1CC1)N1CC1	·	19%	-2%	23%	·	-35%
S=c1nc(-c2ccccc2)n(-c2ccccc2)[nH]1	-14%	45µM*	-11%	-9%	2.8µM*	3.5µM*
CNS(=O)(=O)c1ccc(N=Cc2c(O)n(-c3ccc(C)cc3)c(=O)[nH]c2=O)cc1	-14%	-7%	2%	38%	·	-17%
N#Cc1ccc(NC(=O)CN2CCC(C(N)=O)CC2)cc1Cl	·	-5%	·	·	·	·
Cc1ccc(N2C(=O)NC(=O)C3(Cc4cc(C)ccc4N(C)C3)C2=O)c(C)c1 (stereo unspecified)	·	-25%	·	·	·	·
COc1cccc(N2C(=O)NC(=O)C3(Cc4cc(C)ccc4N(C)C3)C2=O)c1 (stereo unspecified)	5%	?	-20%	42%	2.8µM*	?
CCOP(=O)(OCC)C(c1ccccc1)N(C)C=O (stereo unspecified)	0%	8%	0%	39%	-30%	-13%
COc1ccc2c(c1)C13CCCC[C@@H]1C(C2)N(C)CC3 (stereo partly specified)	5%	17%	-8%	21%	18%[12.7 µM]	-14%
CCCCn1c(O)c(C(C)=Nc2ccc(C(=O)O)cc2)c(=O)[nH]c1=O	?	?	-20%	21%	45µM*	?
CC1CCCC(NC(=O)COC(=O)c2cn(C)c3ccccc23)C1C (stereo unspecified)	4%	-16%	3%	50%	21%[12.7 µM]	-6%
Cc1cccc(CSc2nc3c(cc2C#N)CN(C)CC3)c1	-1%	-5%	-1%	19%	?	-24%
CN1CCC2(CC1)N=C(c1ccc(F)cc1)C(=S)N2	-1%	-30%	?	?	25µM*	32µM*
CCc1ccc(CNCCc2ccccc2F)cc1	2%	5%	-7%	31%	-18%[59 µM]	-11%
CCOP(=O)(Cc1cc(C#N)oc1C)OCC	-2%	-18%	0%	23%	?	0%
Cc1ccc(C(O)P(=O)(OC2CCCCC2)OC2CCCCC2)cc1 (stereo unspecified)	7%	-20%	-5%	14%	?	25%

Source: PubChem
